# Screening data from PubChem BioAssay.
# An excerpt weighted towards active compounds, which were near 2.4% of everything screened.
# CHRM1 antagonist: blocks human M1 muscarinic receptor | AID 588852 | inhibition, % at 3 µM | 360,000 tested, 1.3% active | P11229 | CHO-K1 hM1, Fluo-8 calcium fluorescence, ACh EC80 antagonist;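 active = percent inhibition above its own plate's cutoff, namely the mean of that plate's compound wells plus 3 SD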;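 also: peak over basal fluorescence ratio during 140 s after agonist addition; 0% = ACh EC80 plus DMSO and 100% = DMSO alone without agonist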
# Target sequence (P11229 whole entry, looked up): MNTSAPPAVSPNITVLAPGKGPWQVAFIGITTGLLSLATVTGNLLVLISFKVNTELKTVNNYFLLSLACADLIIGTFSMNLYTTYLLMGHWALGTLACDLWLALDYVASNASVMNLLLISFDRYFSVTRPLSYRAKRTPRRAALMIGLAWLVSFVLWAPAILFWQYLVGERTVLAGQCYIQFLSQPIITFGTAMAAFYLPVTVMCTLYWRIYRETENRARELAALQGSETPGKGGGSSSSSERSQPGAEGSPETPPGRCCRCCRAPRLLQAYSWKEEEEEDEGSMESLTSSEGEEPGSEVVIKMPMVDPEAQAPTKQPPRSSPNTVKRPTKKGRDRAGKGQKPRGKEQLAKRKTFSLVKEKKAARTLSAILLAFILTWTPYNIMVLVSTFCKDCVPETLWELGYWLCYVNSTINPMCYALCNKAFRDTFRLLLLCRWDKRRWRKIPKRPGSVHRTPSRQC
# M1 PAM parental: counter-screen for M1 PAMs: effect in parental CHO-K1 cells; 360,000 tested, 0.02% active; AID 602247; activation, % at 3 µM; ATP EC20, Fluo-8 calcium fluorescence; 0% at ATP EC20, 100% at ATP max;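 active = activation above the run cutoff, the mean activation of all test compounds plus 3 SD, cut at about 40% in these data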;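 also: peak over basal fluorescence ratio in a 140 s read after ATP addition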
# CHRM1 agonist: activates human CHRM1 receptor; P11229; CHO-K1 hM1, Fluo-8 calcium fluorescence, agonist mode; 0% DMSO, 100% acetylcholine EC100; activation, % at 3 µM; 360,000 tested, 0.33% active; AID 588814;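 active = activation above the run's mean compound activation plus 3 SD, cut at about 16% in these data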;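 also: peak over basal fluorescence ratio within a 140 s kinetic read after compound addition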
# CHO-K1 Ca ag: M1 agonist counterscreen hit in parental CHO-K1 cells; 360,000 tested, 0.48% active; AID 602248; Fluo-8 calcium fluorescence; scaled to maximal ATP response, vehicle zero; activation, % at 3 µM; in the data active = activation above about 15%;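 also: untransfected CHO-K1 host cells lacking M1 receptor as counterscreen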
# CHO-K1 Ca antag: counter-screen for M1 antagonists: effect in parental CHO-K1 cells; ATP-induced calcium, Fluo-8 fluorescence; inhibition, % at 3 µM; 360,000 tested, 0.6% active;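 active = inhibition above a per-plate cutoff, the plate's mean sample inhibition plus 3 SD, cut at about 24% in these data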;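 also: 0% = DMSO plus EC80 ATP and 100% = DMSO alone without ATP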
# M1 PAM: positive allosteric modulators of human M1 muscarinic receptor. AID 588819. activation, % at 3 µM. 360,000 tested, 0.088% active. P11229. CHO-K1 hM1, Fluo-8 calcium fluorescence, ACh EC20; 0% = ACh EC20, 100% = maximal ACh; in the data active = activation above about 19%, passing the limit was not always enough
# Starred values were filed as active, the others as inactive; / = not tested or not shown.
SMILES,CHRM1 antagonist,M1 PAM parental,CHRM1 agonist,CHO-K1 Ca ag,CHO-K1 Ca antag,M1 PAM
CNC(=O)c1cc2cc(OC)ccc2oc1=O,-9,20,-2,1,-16,10
OCC(CO)c1cnnc2ccccc12,-11,8,-1,0,-6,4
COc1ccc(NC(=O)c2cc(C3CCCCN3C(=O)c3cccs3)on2)c(C)c1 (stereo not drawn),-7,9,-8,1,-10,-1
CN(Cc1ccc(OC(F)F)cc1)C(=O)c1cccc(S(=O)(=O)N2CCN(c3ccccc3)CC2)c1,46*,-22,0,14,20,-20
CC(=O)c1c(N2CCCC2)nc(=S)n(-c2ccccc2)c1C,75*,10,-12,0,-18,-34
O=C(NN=C1CCCC1)c1cc(-c2ccc(F)cc2)nc2ccccc12,-6,29,-3,1,-15,7
COc1ccc(CCNC(=O)c2cc(-c3ccccn3)nc3c(Cl)cccc23)cc1OC,-11,0,-3,0,-5,5
CCC1Oc2ccccc2N(CC(=O)Nc2ccccc2OC)C1=O (stereo not drawn),7,-9,-5,2,24*,-3
COc1ccc(C(CC(=O)Nc2nccs2)n2cccc2)cc1 (stereo not drawn),-6,-9,2,1,8,9
CC1(c2nnnn2Cc2ccccc2)CCC(=O)N1Cc1cccs1 (stereo not drawn),/,20,/,1,-14,/
Cc1ccccc1N1C(=O)CC(N(O)c2ccccc2)C1=O (stereo not drawn),17,-8,-3,0,17,-4
Cc1cc2c(NC(=O)Nc3ccc(C(F)(F)F)cc3)cccc2nn1,8,-26,5,5,32*,-3
CS(=O)(=O)N(CC(=O)NC1CCCC1)C1CCCCC1,-7,12,-6,2,-16,5
O=C(NOCc1ccccc1)c1ccc(Cl)cc1,41*,7,-7,0,-13,-22
O=C1OCCN1C(=O)[C@H]1[C@H](c2ccc(Cl)cc2)C(c2ccccc2)=NN1c1ccccc1,26*,-7,-3,0,-1,-13
CCn1c(SCC(=O)Nc2cccc(C)c2)nc2nc3c(cc2c1=O)COC(C)(C)C3,6,-14,-5,16*,13,-5
Cc1cc(C)c(C(=O)CSc2n[nH]c(-c3ccncc3)n2)c(C)c1,7,1,-3,18*,8,-6
Cc1oc(-c2ccc(Cl)cc2)nc1CS(=O)CC(=O)NCCN1CCCC1 (stereo not drawn),-2,-4,-11,0,25*,0
COC(=O)CN1CCN(C(c2ccccc2)c2ccccc2)CC1,14,5,-1,0,1,-11
C=C(C)C(=O)N1CCN(C(=O)C(=C)C)c2ccccc21,-21,10,0,1,-15,10
C#CCN(C[C@H]1[C@H](OC(=O)NCCCCCC)[C@H](OC(=O)NCCCCCC)C[C@@H](C(=O)OC)[C@H]1C(=O)OC)S(=O)(=O)c1ccc(C)cc1,-13,-8,-1,0,6,9
NC(=O)c1nn(-c2ccc(Cl)cc2Cl)c(=O)cc1O,-10,9,-2,0,-1,8
CCOC(=O)c1ccc(NC(=S)NCCc2ccc(F)cc2)cc1,21,-5,1,23*,28*,-23
S=C(Nc1ccc(Cl)c(Cl)c1)NC1CCN(Cc2ccccc2)CC1,6,14,17*,12,24*,11
CCCCn1c(/N=C/c2ccc(N(C)C)cc2)nc2ccccc21,-23,-2,2,0,15,21*
SMILES,CHRM1 antagonist,M1 PAM parental,CHRM1 agonist,CHO-K1 Ca ag,CHO-K1 Ca antag,M1 PAM
Cc1ccc(COc2ccsc2C(=O)O)cc1,-9,18,-7,15*,0,13
Cc1nnc(SCC(=O)Nc2cccc(S(=O)(=O)N(C)c3ccccc3)c2)s1,36*,-6,1,14,21,-19
O=C(Nc1ccc(S(=O)(=O)Nc2ncccn2)cc1)c1ccco1,0,16,-4,1,-9,7
COc1ccccc1C(=O)N1CCN(C(=O)[C@H]2O[C@@H](n3ccc(=O)[nH]c3=O)[C@H](O)[C@@H]2O)CC1,1,-2,-3,-1,7,1
COC(=O)C1=CN(Cc2ccccc2)C=C(C(=O)OC)C1c1ccc(OC)c(OC)c1,-28,20,-6,0,-5,10
CCOC(=O)COc1cc2c3c(c(=O)oc2cc1C)CCCC3,48*,15,-5,3,5,-22
O=C(Nc1ncccc1O)c1ccc(Cl)c(S(=O)(=O)N2CCCCCC2)c1,-20,-10,-1,1,0,11
C[C@@H]1CN([C@@H](C)CO)S(=O)(=O)c2ccc(Br)cc2O[C@@H]1CN(C)Cc1cccnc1,10,-9,-4,0,-6,-6
CC1CCCCN1CC(=O)Nc1ccccc1Sc1ccccc1 (stereo not drawn),27*,25,-8,2,-14,-25
CN(C)S(=O)(=O)c1cccc(C(=O)Nc2ccc(S(=O)(=O)N3CCCC3)cc2)c1,18,21,-5,7,-10,-13
O=C(Nc1ccccc1)c1cc(C2CCCN(C(=O)c3cccs3)C2)on1 (stereo not drawn),-8,-9,-8,0,24*,1
CC(C)Cc1nc(NCCN2CCOCC2)c(C#N)c2c1COC(C)(C)C2,-3,0,-6,0,-4,-1
Cc1ccc(S(=O)(=O)NC2=NCN(Cc3ccccc3)CN2)cc1,-11,9,-2,0,-2,5
Cc1ccc(C(=O)NCC(=O)OCCCOC(=O)CNC(=O)c2ccc(C)cc2)cc1,-6,16,-6,0,-4,7
O=C(c1cccc(S(=O)(=O)N2CCCC2)c1)N1CCN(Cc2ccccc2)CC1,-17,15,2,1,-16,14
CCOC(=O)[C@@H](NC(=O)CC[C@H]1O[C@@H](n2ccc(=O)[nH]c2=O)[C@H](O)[C@@H]1O)C(C)C,-17,7,2,8,-1,4
COc1ccc(OC(C)C(=O)N2CCc3ccccc3C2)cc1 (stereo not drawn),-4,-7,-1,0,25*,7
COc1cccc(C(=O)C2CCCN(Cc3cccc(OCCO)c3)C2)c1 (stereo not drawn),2,4,-11,1,-6,-4
